D2 antagonist: antagonizes the human D2 dopamine receptor; inhibition, % at 10 µM; 2% of 340,000 active; HEK293 TREx D2 cells, calcium flux, dopamine EC80; P14416; in the data active = inhibition above about 30%; inactive = below that, where a call was filed; also: 0% is about no effect
Target sequence (P14416 whole entry, looked up): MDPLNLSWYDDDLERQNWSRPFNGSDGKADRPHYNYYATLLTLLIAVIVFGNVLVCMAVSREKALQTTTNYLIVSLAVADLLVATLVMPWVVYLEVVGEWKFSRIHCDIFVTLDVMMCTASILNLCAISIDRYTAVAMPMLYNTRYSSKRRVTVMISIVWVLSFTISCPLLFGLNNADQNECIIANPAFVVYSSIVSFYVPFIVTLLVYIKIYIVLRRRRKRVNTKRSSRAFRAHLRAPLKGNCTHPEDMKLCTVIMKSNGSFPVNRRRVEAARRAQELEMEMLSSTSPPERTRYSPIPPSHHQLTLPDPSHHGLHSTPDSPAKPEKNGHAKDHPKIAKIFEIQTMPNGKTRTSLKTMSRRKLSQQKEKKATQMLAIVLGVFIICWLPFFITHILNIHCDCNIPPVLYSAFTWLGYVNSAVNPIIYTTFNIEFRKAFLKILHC
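Inhibition of EC80 dopamine-driven calcium flux, recorded kinetically, defines activity here; cells are a tetracycline-induced HEK293 T-REx line expressing force-coupled D2.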
D2 PAM-1: positive allosteric modulators of human D2 dopamine receptor | P14416 | DiscoveRx D2 beta-arrestin cells, luminescence, 90 min; 100% = 57 uM dopamine signal | potentiation, % (no concentration beside the values) | 0.23% of 360,000 active | AID 624464; in the data active = potentiation above about 50%
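PathHunter beta-arrestin assay in DiscoveRx D2 cells. Compounds were added with an EC20 of dopamine (50 nM final) for 90 min at 37 deg C. Luminescence was read 1 h after detection reagent, with 57 uM dopamine as the EC100 control.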
D2 PAM-2: positively modulates the human D2 dopamine receptor allosterically. P14416. potentiation, % at 10 µM. HEK293 T-REx D2, calcium flux, EC20 dopamine potentiation. 0.34% of 340,000 active. AID 485347;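 active = potentiation over 3 SD above the plate norm, cut at about 30% in these data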; also: 0% is about no effect
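Tetracycline-induced HEK293 T-REx cells force-coupled to calcium signalling expressed D2; compounds were pin-added after a 10 s baseline, read kinetically 180 s, then an EC20 dopamine challenge followed with a further 180 s calcium read.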
D2 ag-1: activates the human D2 dopamine receptor; P14416; DiscoveRx PathHunter D2 beta-arrestin, luminescence, 90 min; 100% = 57 uM dopamine signal; activation, % (no concentration beside the values); 0.084% of 360,000 active; AID 624465; in the data active = activation above about 40%
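Agonist mode: compounds alone added to overnight-plated D2 PathHunter cells for 90 min at 37 C, with 57 uM final dopamine (EC100) defining full response. Beta-arrestin recruitment detected by chemiluminescent reagent, read after 1 h at ambient temperature.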
D2 ag-2: D2 dopamine receptor (human) agonism. P14416. HEK293 T-REx D2 cells, calcium flux agonist mode. activation, % at 2 µM. 0.53% of 340,000 active;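 active = activation over 3 SD above normal in the single-dose calcium agonist read, cut at about 30% in these data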; also: 0% is about no effect
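In this primary screen, compounds producing a positive calcium signal within 180 s of addition to tetracycline-induced, force-coupled HEK293 Trex D2 cells are flagged; cells are dye-loaded with a no-wash calcium kit beforehand.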
* marks the source's active call; other numbers are inactive results; ! = not active in a repeat. Compounds with a hit are over-represented: about 2.4% of the library has one in this group of screens.

For O=C(NC1CC2CCC(C1)N2Cc1ccccc1)c1cccc(F)c1 (stereo not given) the results were D2 antagonist 71*, D2 PAM-1 -7, D2 PAM-2 -25, D2 ag-1 4 and D2 ag-2 1.
Screening COc1ccc(C2=CC(c3ccccc3Cl)n3nc(-c4ccc(C)cc4)nc3N2)cc1 (stereo not given) returned D2 PAM-2 7 and D2 ag-2 -1.
`CC1(C)S[C@@H]2[C@H](NC(=O)Cc3ccccc3)C(=O)N2[C@H]1C(=O)O` gave D2 antagonist 33*!, D2 PAM-1 -12, D2 PAM-2 6, D2 ag-1 -3 and D2 ag-2 1.
For CC(C)c1ccc(NC(=O)CSc2nc3ccccc3nc2Cc2ccccc2)cc1 the results were D2 PAM-2 10.
Screening COc1ccc(N2CCN(CCCNC(=O)c3cnn(-c4ccc(C)cc4)c3-n3cccc3)CC2)cc1 returned D2 PAM-2 1 and D2 ag-2 -1.
Screening COc1ccc(CN2C3CCC2CC(NC(=O)c2cccc(F)c2)C3)cc1 (stereo not given) returned D2 antagonist 81*, D2 PAM-1 -2, D2 PAM-2 -26, D2 ag-1 0 and D2 ag-2 0.
CCOC(=O)CC1Sc2ccccc2NC1=O (stereo not given) was read as D2 antagonist -11, D2 PAM-1 -4, D2 PAM-2 18 and D2 ag-1 -4.
Screening CCN(CC)S(=O)(=O)c1cc(NC(=O)C2CCN(c3ncnc4sc(C)c(C)c34)CC2)ccc1Cl returned D2 antagonist 36*, D2 PAM-1 -25, D2 PAM-2 -16, D2 ag-1 -1 and D2 ag-2 -1.
`CC(C)CNC(=O)Nc1cc(C(=O)NCc2ccc(C(C)C)cc2)ccc1N1CCCC1` gave D2 PAM-2 -1 and D2 ag-2 1.
Screening Cc1cnc2c(c1SCC(=O)NCc1ccccc1Cl)c(=O)n(C)c(=O)n2C returned D2 PAM-2 2 and D2 ag-2 1.
Screening COc1ccc(OCC(O)CNC(=O)Nc2cc(C)cc(C)c2)cc1 (stereo not given) returned D2 antagonist 30*, D2 PAM-1 -27, D2 PAM-2 -16, D2 ag-1 -5 and D2 ag-2 -1.
`COc1ccc(C(=O)c2sc3nc(C)cc(-c4cccs4)c3c2N)cc1` gave D2 antagonist 12, D2 PAM-1 -4, D2 PAM-2 8, D2 ag-1 2 and D2 ag-2 -1.
Screening O=C(O)c1ccc(NC(=O)C2C3CCC(C3)C2C(=O)O)cc1 (stereo not given) returned D2 antagonist -8, D2 PAM-1 4, D2 PAM-2 1, D2 ag-1 -2 and D2 ag-2 0.
Screening CC(=O)CCn1c(=O)n(CCC(C)=O)c(=O)n(CCC(C)=O)c1=O returned D2 antagonist 24, D2 PAM-1 -5, D2 PAM-2 36*, D2 ag-1 0 and D2 ag-2 -1.
Screening Cc1ccc(OCCN2CCN(C(=O)CCC(=O)Nc3nnc(C(C)C)s3)CC2)cc1 returned D2 antagonist -5, D2 PAM-1 -42, D2 PAM-2 8, D2 ag-1 3 and D2 ag-2 0.
For C/C(=N\NC(=O)c1ccccc1F)c1ccc(C#N)cc1 the results were D2 antagonist 36*, D2 PAM-1 -4, D2 PAM-2 5, D2 ag-1 0 and D2 ag-2 2.
Screening C/C(=N\NC(=O)c1nnn(-c2nonc2N)c1CN1CCCCC1)c1ccccc1O returned D2 antagonist 30*, D2 PAM-1 -6, D2 PAM-2 -4, D2 ag-1 -6 and D2 ag-2 0.
For O=C(NNC1=Nc2ccccc2SC1)c1cccc([N+](=O)[O-])c1 the results were D2 antagonist 71*, D2 PAM-1 -14, D2 PAM-2 -25, D2 ag-1 -3 and D2 ag-2 0.
Screening COCCn1c(SCc2nc3sc(C(=O)OC)c(C)c3c(=O)[nH]2)nc2ccccc21 returned D2 antagonist 31*, D2 PAM-1 -19, D2 PAM-2 -5, D2 ag-1 -2 and D2 ag-2 1.
Screening CCn1cc(C(=O)N2CCOCC2)c(=O)c2cc(S(=O)(=O)N(C)C3CCCCC3)ccc21 returned D2 antagonist 0, D2 PAM-1 -2, D2 PAM-2 32*, D2 ag-1 -3 and D2 ag-2 -1.
For COc1ccc(NC(=O)c2cc(-c3ccco3)on2)cc1 the results were D2 antagonist -12, D2 PAM-1 -5, D2 PAM-2 -8, D2 ag-1 -1 and D2 ag-2 0.
For NC(=O)c1c(NC(=O)C2COc3ccccc3O2)sc2c1CCN(Cc1ccccc1)C2 (stereo not given) the results were D2 antagonist -2, D2 PAM-1 -23, D2 PAM-2 -3, D2 ag-1 -15 and D2 ag-2 42*.
Screening OCCN(Cc1ccccc1)CC1CCCCC1 returned D2 antagonist -7, D2 PAM-1 -20, D2 PAM-2 9, D2 ag-1 -3 and D2 ag-2 1.
COC(=O)c1cc(NC(=O)CC2SCCNC2=O)cc(C(=O)OC)c1 (stereo not given) was read as D2 antagonist 35*, D2 PAM-1 -1, D2 PAM-2 3, D2 ag-1 4 and D2 ag-2 0.
For COc1cc(NC(=O)C2CCCN(S(=O)(=O)c3cn(C)cn3)C2)cc(OC)c1 (stereo not given) the results were D2 PAM-2 0.
For O=C(O)CCC(=O)Nc1ccc(C(=O)N2CCCCC2)cc1 the results were D2 antagonist 6, D2 PAM-1 -10, D2 PAM-2 33*, D2 ag-1 -3 and D2 ag-2 -1.
Cc1ccsc1C(=O)C1CCCN(Cc2cc(F)ccc2-n2cccn2)C1 (stereo not given) was read as D2 antagonist 34*, D2 PAM-1 -43, D2 PAM-2 -17, D2 ag-1 -6 and D2 ag-2 2.
COc1cc(OC)c(N(C)C(=O)c2nn(C)c3c2CSc2ccccc2-3)cc1Cl was read as D2 PAM-2 -3 and D2 ag-2 4.
For COc1ccc(N2CCN(CCCn3c(=S)[nH]c4ncccc4c3=O)CC2)cc1 the results were D2 antagonist 2, D2 PAM-1 -31, D2 PAM-2 8, D2 ag-1 1 and D2 ag-2 0.
`COc1cccc(-c2ccc3ncnc(NCc4cccc(C)c4)c3c2)c1` gave D2 antagonist -5, D2 PAM-2 -7 and D2 ag-2 0.
Brc1cccc(C2Nc3cccc4cccc(c34)N2)c1 was read as D2 antagonist -3, D2 PAM-1 2, D2 PAM-2 12, D2 ag-1 4 and D2 ag-2 0.
Screening CCOc1c(Cl)cc(CNc2ccc3[nH]c(=O)[nH]c3c2)cc1OC returned D2 PAM-2 -3 and D2 ag-2 1.
Cc1c(Cl)c(C(=O)Nc2nc3ccccc3n2CCN2CCCCC2)nn1C was read as D2 antagonist -15, D2 PAM-2 35* and D2 ag-2 -1.
